# Source: PubChem (National Center for Advancing Translational Sciences (NCATS))
# Only some compounds are listed: those with a hit (about 9.3% of all), similar ones and a draw of the others.
# ELG1 DNA repair: qHTS screen for small molecules that inhibit ELG1-dependent DNA repair in human embryonic kidney (HEK293T) cells expressing luciferase-tagged ELG1; HEK293T ELG1-luciferase reporter, luminescence, 16 h; DNA damage induced by 5-fluorouridine; Potency, µM (doses to about 46.1 µM), without a hit: at the highest dose activity change, negative = inhibition, usual class: inhibitors; actives 2.3% (n = 330,000); note: % is set by controls: 0 for no effect and ±100 for the full control effect; nearly all actives have a fitted effect of over 55% in size
#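 DMSO vehicle served as the neutral condition. Each well held 2,000 cells given 5-fluorouridine plus compound; after 16 hr at 37 °C/5% CO2, ONE-Glo was added and luciferase measured 30 min later.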
# Rab9 promoter act: qHTS Assay for Rab9 Promoter Activators; AID 485297, 2010; Huh7 Rab9 promoter-luciferase reporter, luminescence, 24 h; Potency, µM (highest dose often 9.22 µM), without a hit: top-dose activation, negative = inhibition, usual class: activators; actives 2.8% (n = 320,000); note: % of control where 0% means no effect; nearly all actives have a fitted effect of over 60% in size
#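 Measured in stably transfected Huh7 cells bearing a Rab9 promoter–luciferase construct: 24 h compound treatment at 37 °C, followed by luminescence detection.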
# SMN2 splice enh: qHTS Assay for Enhancers of SMN2 Splice Variant Expression; HEK293 SMN2-luciferase splicing reporter, luminescence, 30-36 h; Potency, µM (top dose mostly 46.1 µM), inactives show at the highest dose activity change, positive = activation, hits mostly activators; actives 2.8% (n = 210,000); AID 1458, 2008; note: % of control where 0% means no effect; nearly all actives have a fitted effect of over 55% in size
#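 qHTS luciferase splicing reporter: luminescence rises when SMN2 exon 7 is included in transfected HEK293 cells. Compound exposure lasted 30-36 h at 37C, with 4.5 mM final sodium butyrate as control, followed by a ONE-Glo read.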
# NPC1 prom act: qHTS Assay for NPC1 Promoter Activators; Huh7 NPC1 promoter luciferase reporter, 24 h; Potency, µM (highest dose often 9.22 µM), for the others: at the highest dose activation, usual class: activators; actives 2.4% (n = 320,000); AID 485313, 2010; note: % of control where 0% means no effect; nearly all actives have a fitted effect of over 60% in size
#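 Stable NPC1-promoter luciferase Huh7 line; cpd (DMSO) 24 h, 37 °C, 5% CO2; Amplite luciferase reagent 10 min RT; luminescence readout. qHTS format.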
# ELG1 genotox: qHTS screen for small molecules that induce genotoxicity in human embryonic kidney (HEK293T) cells expressing luciferase-tagged ELG1; HEK293T ELG1-luciferase reporter, luminescence, 16 h; actives 1.3% (n = 330,000); Potency, µM (titrated, usually from 46 µM), for the others: at the top dose activity change, positive = activation, hits mostly activators; AID 504466, 2011; note: % of control where 0% means no effect; nearly all actives have a fitted effect of over 60% in size
#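 After overnight (16 hr) compound treatment at 37 °C, ELG1-luciferase HEK293T cells were lysed with ONE-Glo; luminescence quantified 30 min later at room temperature.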
# FLuc modulator: qHTS profiling assay for firefly luciferase inhibitor/activator using purifed enzyme and Km concentrations of substrates (counterscreen for miR-21 project). actives 6.9% (n = 360,000). purified FLuc, Km substrates, luminescence inhibition. Potency, µM (doses to about 57.5 µM), without a hit: top-dose activity change, negative = inhibition, actives largely listed as inhibitors;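 note: plate controls were vehicle for no effect and reference inhibitor for full effect; nearly all actives have a fitted effect of over 55% in size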
# Target sequence (P08659 whole entry, looked up): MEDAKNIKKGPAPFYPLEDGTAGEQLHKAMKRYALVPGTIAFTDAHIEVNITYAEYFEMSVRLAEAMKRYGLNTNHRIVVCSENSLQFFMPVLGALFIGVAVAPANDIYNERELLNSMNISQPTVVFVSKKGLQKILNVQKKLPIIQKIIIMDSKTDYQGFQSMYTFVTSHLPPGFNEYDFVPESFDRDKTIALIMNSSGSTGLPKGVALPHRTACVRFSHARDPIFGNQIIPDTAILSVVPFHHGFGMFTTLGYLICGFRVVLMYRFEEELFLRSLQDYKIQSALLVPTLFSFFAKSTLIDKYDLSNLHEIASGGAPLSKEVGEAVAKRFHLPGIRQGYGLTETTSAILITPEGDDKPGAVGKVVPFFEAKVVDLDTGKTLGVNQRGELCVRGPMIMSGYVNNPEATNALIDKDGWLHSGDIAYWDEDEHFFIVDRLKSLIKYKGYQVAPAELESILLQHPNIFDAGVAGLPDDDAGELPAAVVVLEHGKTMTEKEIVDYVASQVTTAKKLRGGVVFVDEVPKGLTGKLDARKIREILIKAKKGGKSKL
#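 Purified P. pyralis luciferase (10nM final) with 10uM D-luciferin and 10uM ATP (Km levels) in 50mM Tris acetate pH 7.5, 10mM Mg acetate, 0.01% Tween-20, 0.05% BSA; qHTS 6-point titration, ~60 µM downward; luminescence read.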
# The depositor's hits bear a star; ? = inconclusive; . = no result given; [ ] = dose if it differs, or a comment. Calls come from the whole dose curve; as a rule, active = well fitted curve in the direction sought with a large enough effect; inconclusive = small, poorly fitted or top-dose-only effect, or another doubt; inactive = no such curve, though single readings can be large; an effect the other way counts as inactive or inconclusive. Potency is the fitted concentration of half-maximal effect.
SMILES,ELG1 DNA repair,Rab9 promoter act,SMN2 splice enh,NPC1 prom act,ELG1 genotox,FLuc modulator
CCOc1cccc(-c2nnc3sc(-c4cccs4)nn23)c1,-13%,6%,-21%,-3%,5%,1%
O=C(COC(=O)/C=C/c1ccco1)Nc1ccc(F)cc1Cl,5%,30%,19%,-8%,1%,1%
Clc1cccc(Nc2ncnc3c2cnn3-c2ccccc2)c1,-20%,17%,2%,25%,?,27µM*
Cn1cccc1C(=O)NCC1COc2ccccc2O1 (configuration not stated),?,3.2µM*,.,?,16%,2%
O=C(Nc1ncc(Cc2ccccc2)s1)c1cccs1,?,0.5µM*,4.5µM*,1.3µM*,?,1.1µM*
O=C(O)CNc1nc(-c2ccccc2)nc2c1oc1ccccc12,3%,-7%,.,-5%,0%,?
Cc1cccc(N(C)S(=O)(=O)c2c(C(=O)N3CCCCCC3)c(C)n(C)c2C)c1,.,.,.,.,.,3%
N#Cc1nc(-c2cccs2)oc1NCC1CCCO1 (configuration not stated),12%,-1%,16%,1%,6%,-14%
C/C(=N/NC(=O)c1ccc2nc[nH]c2c1)c1cccs1,?,1.4µM*,11µM*,2µM*,?,11µM*
N#C/C(=C\c1cccs1)C(=O)NCc1ccccc1,20%,0%,11%,0%,6%,-12%
O=C(O)CN1C(=O)/C(=C/c2ccc(SCc3ccccc3)o2)SC1=S,11%,-2%,15%,-4%,1%,19µM*
COCCn1c(C)cc(/C=C2/SC(=O)N(C(C)C(=O)OC)C2=O)c1C (configuration not stated),?,1.6µM*,.,1.4µM*,8.2µM*,2.4µM*
Cc1ccnc(NC(=O)CNC(=O)c2sc3ccccc3c2Cl)c1,?,28%,.,28%,10µM*,12µM*
CCOc1ccc(-c2cccc(NC(=O)COc3ccccc3)c2)nn1,11%,3%,.,-1%,-1%,15µM*
O=c1[nH]c(=O)n([C@H]2C[C@H](O)[C@@H](CO)O2)cc1Br,10%,27%[46.1 µM],10µM*,6%[46.1 µM],12%,3%
N/C(=N\OCc1ccc([N+](=O)[O-])cc1)c1ccncc1,?,-27%,16µM*,?,?,15µM*
CCOc1ccc(NC(=O)Cn2c(=O)n(CCCS(=O)(=O)C3CCCCC3)c(=O)c3ccccc32)cc1,.,.,-1%,.,.,-10%
c1ccc(-c2nc(NCC3CCCO3)c3oc4ccccc4c3n2)cc1 (configuration not stated),16µM*,-12%,-16%,1%,-8%,15µM*
CCn1c(C(=O)N2CCCC(C(=O)NCCc3ccc(C)cc3)C2)cc2sccc21 (configuration not stated),18µM*,5%,-28%,-2%,-12%,-1%
Cc1ccc(-c2cc(C(=O)Nc3ccc(S(=O)(=O)N4CC(C)OC(C)C4)cc3)[nH]n2)c(O)c1 (configuration not stated),-1%,-8%,.,-10%,-6%,4%
COc1cccc(-n2nnc3c(=O)n(CC(=O)Nc4ccc(C)cc4)cnc32)c1,4%,-12%,2%,-3%,15%,-1%
CCOC(=O)C1=NOC(CN(c2ccccc2)S(=O)(=O)c2ccc(Cl)cc2)C1 (configuration not stated),1%,1%,5%,-5%,-3%,1%
COc1cc(C(=O)N[C@H](C(=O)NC2CCCc3ccccc32)C(C)C)cc(OC)c1OC (some centres not stated),21µM*,.,.,.,-2%,.
CCOc1ccc(-n2cc(-c3ccccc3)c3c(N4CCOCC4)ncnc32)cc1,9.2µM*,-13%,-41%,-5%,-21%,1%
COc1ccc(C(=O)Nn2c(SCC(=O)NC3CCCCC3)nc3ccccc3c2=O)cc1,?,4µM*,29%,3.5µM*,?,1.9µM*
SMILES,ELG1 DNA repair,Rab9 promoter act,SMN2 splice enh,NPC1 prom act,ELG1 genotox,FLuc modulator
CC[n+]1c(/C=C/C=C2/N(C)c3ccccc3C2(C)C)sc2ccccc21,.,-44%[46.1 µM],.,-31%[46.1 µM],.,.
O=C(N/N=C/c1c(F)cccc1Cl)c1cc(C2CC2)[nH]n1,?,?,.,?,?,17µM*
CCCCOc1ccc(NC(=O)c2cc(F)c(F)cc2Cl)cc1,?,19%,-10%,0%,1%,0%
O=C(CCCn1c(=O)c2sccc2n(Cc2ccc(F)cc2)c1=O)NCc1ccco1,21µM*,0%,-8%,0%,-11%,6%
CC(C)(C)c1ccc(C(=O)Nc2cccnc2)cc1,?,4µM*,.,2.8µM*,2.3µM*,2.7µM*
CC(=O)c1ccc(N2CCN(C(=O)c3cc4c(-c5ccccc5F)nn(C)c4s3)CC2)cc1,18µM*,2%,-23%,2%,-15%,-3%
CC(=O)Nc1ccc2nc(-c3cccn3C)[nH]c2c1,?,?,.,27%,?,?
C=CCOc1c(CCC)cc(CCC)cc1C(N)=O,?,-9%,.,1%,0%,2%
CNc1nc(N)c(C(=O)Nc2cc(C)on2)s1,?,?,14µM*,?,13%,?
COc1ccc(O)c(C(=O)c2coc(=N)c(C(=O)Nc3ccc(SC(F)F)cc3)c2)c1,16µM*,-9%,-87%,-5%,-10%,?
Cc1ccc(Nc2cc(C)nc3ccc(C)cc23)cc1,8.2µM*,-3%,.,0%,-5%,0%
Cc1ccc(CSc2nnc(CC(=O)Nc3ccc(C)cc3)n2C)cc1,-6%,-1%,-5%,-3%,1%,-1%
Cc1nc(/C=C/c2ccccc2)cc(/C=C/c2ccccc2)n1,18%,2%,24%,1%,?,19µM*
CN1CCN(C(=O)c2cc3sc4ccccc4c3s2)CC1,?,0.71µM*,.,0.63µM*,?,3µM*
CCOc1ccccc1N1CC(C(=O)Nc2ccccc2CC)CC1=O (configuration not stated),10%,-3%,.,-7%,-5%,-1%
Cc1cccc(Nc2c([N+](=O)[O-])c(=O)n(C)c3ccccc23)c1,3%,-4%,-11%[1.84 µM],-1%,1%,21µM*
